Compound activity: PubChem, National Center for Advancing Translational Sciences (NCATS)
Rows were chosen to be rich in hits. Some 8.7% of all compounds tested hit in one or more screens of this group.
Sfp PPTase inh – Sfp phosphopantetheinyl transferase inhibition; Potency, µM, without a hit: largest response in the series, negative = inhibition, most hits filed as inhibitors; AID 1490; Biochemical Sfp PPTase activity, qHTS; actives 3.5% (n = 310,000);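 also: the enzyme is Sfp with the accession as filed and its product quenches rhodamine fluorescence; 0% = enzyme reaction without inhibitor and -100% = no enzyme wells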
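Step 1, compound plus 15 nM Sfp-PPTase, 15 min, room temperature. Step 2, add rhodamine-CoA (5 uM) and BHQ-2-YbbR (12.5 uM). Step 3, read 525/598 nm fluorescence at 0 and 30 min.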
HP1b chromo inh – inhibitors of HP1-beta chromodomain binding to methylated histone tails. P83916. AlphaScreen HP1-beta / biotin-H3K9me3 peptide binding. Potency, µM (highest dose often 114 µM), without a hit: top-dose activity change, negative = inhibition, hits mostly inhibitors. actives 0.56% (n = 390,000). AID 540317; also: nearly all actives have a fitted effect of over 70% in size
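HP1-beta protein (50 nM final) preincubated 30 min at room temperature with biotinylated H3(1-18)K9me3 peptide (50 nM) in PBS pH 7.4, 0.01% Tween-20, then compound added for 30 min. AlphaScreen streptavidin donor/nickel chelate acceptor beads (10 ug/mL final), 30 min dark, luminescence read.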
BAZ2B block – blocks human BAZ2B; AlphaScreen BAZ2B-H3K14Ac peptide displacement; Potency, µM (series often up to 114 µM), inactives show top-dose activity change, negative = inhibition, most hits filed as inhibitors; actives 4.4% (n = 360,000); AID 504333; also: % is scaled to controls: 0 for no effect and ±100 for the full control effect; nearly all actives have a fitted effect of over 60% in size
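AlphaScreen luminescence quantifies BAZ2B engagement of H3K14Ac peptide; the protein and biotinylated peptide are both at 50 nM final, buffer PBS pH 7.4 with 0.01% Tween-20, all steps at room temperature.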
ALOX12 inh – ALOX12 (human) lipoxygenase inhibition; AID 1671190; actives 1.1% (n = 580,000); Potency, µM (top dose mostly 108 µM), inactives show at the highest dose activity change, negative = inhibition, usual class: inhibitors; purified 12hLO, xylenol orange hydroperoxide absorbance; also: % is scaled to controls: 0 for no effect and ±100 for the full control effect
Target sequence (P18054 whole entry, looked up): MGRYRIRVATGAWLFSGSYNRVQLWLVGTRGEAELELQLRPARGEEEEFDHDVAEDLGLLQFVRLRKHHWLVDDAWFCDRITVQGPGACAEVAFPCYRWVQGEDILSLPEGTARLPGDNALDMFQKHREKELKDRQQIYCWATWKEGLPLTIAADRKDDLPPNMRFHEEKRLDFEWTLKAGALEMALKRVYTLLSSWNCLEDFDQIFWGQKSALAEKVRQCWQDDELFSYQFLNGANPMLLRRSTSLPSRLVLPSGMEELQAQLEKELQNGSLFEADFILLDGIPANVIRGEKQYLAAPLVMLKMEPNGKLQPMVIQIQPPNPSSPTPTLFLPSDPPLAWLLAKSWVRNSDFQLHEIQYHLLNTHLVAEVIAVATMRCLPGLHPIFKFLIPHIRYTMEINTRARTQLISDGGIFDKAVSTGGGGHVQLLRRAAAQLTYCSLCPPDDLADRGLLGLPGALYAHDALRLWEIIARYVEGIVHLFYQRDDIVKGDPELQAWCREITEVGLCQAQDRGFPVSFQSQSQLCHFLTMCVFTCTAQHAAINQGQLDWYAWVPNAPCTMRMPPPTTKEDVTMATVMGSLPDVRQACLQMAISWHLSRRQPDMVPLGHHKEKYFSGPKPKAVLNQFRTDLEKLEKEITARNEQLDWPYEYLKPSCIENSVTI
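Hydroperoxide product was detected by ferrous iron/xylenol orange as the 573 to 405 nm absorbance ratio. Arachidonic acid at 40 uM (final) was turned over for 30 min at room temperature by 150 nM human 12hLO, pH 7.0 Hepes buffer, after 15 min compound preincubation.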
JMJD2A Tudor inh – blocks the human JMJD2A Tudor domain; actives 4.4% (n = 390,000); AlphaScreen JMJD2A-Tudor / H3K4me3 peptide binding; O75164; Potency, µM (series often up to 114 µM), inactives show at the highest dose activity change, negative = inhibition, usual class: inhibitors; AID 504339; also: % is scaled to controls: 0 for no effect and ±100 for the full control effect; nearly all actives have a fitted effect of over 50% in size
G9a block – blocks human histone lysine methyltransferase G9a | Potency, µM (series often up to 102 µM), for inactives: at the highest dose activity, negative = inhibition, most hits filed as inhibitors | actives 8.8% (n = 350,000) | G9a H3K9 monomethylation, AlphaScreen, 2 h | Q96KQ7 | AID 504332; also: % is scaled to controls: 0 for no effect and ±100 for the full control effect; nearly all actives have a fitted effect of over 75% in size
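Readings reflect AlphaScreen signal from monomethyl-H3K9 antibody detection. HMT at 20 nM; substrate b-H3K9 500 nM; cofactor SAM 20 uM; 2 h RT reaction; compounds tested as titrations in qHTS with 15 min preincubation.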
An asterisk follows results filed as active; i = inactive; u = inconclusive; x = no result shown; [ ] = another dose, or the depositor's remark. Calls follow the shape of the dose curve; as a rule, active = well fitted curve in the direction sought with a large enough effect; inconclusive = small, poorly fitted or top-dose-only effect, or another doubt; inactive = no such curve, though single readings can be large; an effect the other way counts as inactive or inconclusive. Potency is read from the fitted curve at half-maximal effect.

SMILES	Sfp PPTase inh	HP1b chromo inh	BAZ2B block	ALOX12 inh	JMJD2A Tudor inh	G9a block
Cc1ccc(S(=O)(=O)N(C)c2ccc(C(=O)NCc3ccccn3)cc2)cc1	6.1%	47.4%	-6.7%	-5.6%	-10.3%	-2.3%
c1ccc(N2CCN(c3nc(NCc4ccco4)c4ccccc4n3)CC2)cc1	31.6µM*	-38.3%	44.7µM*	u	50.1µM*	44.7µM*
COc1ccc(/C=N/Nc2nnc(-c3ccccc3)c(=O)[nH]2)cc1	10.6%	12.6%	u	17.9%	u	u
COCCCNC(=O)C[C@H]1C[C@H](C(=O)N2CCOCC2)[C@@]2(CCC3CCCC3)c3[nH]c4cc(-c5ccco5)ccc4c3CCN2C1=O	x	u	x	u	79.4µM*	x
Cc1ccc(S(=O)(=O)N2CCN(C(=O)CN3C(=O)NC4(CCOc5ccccc54)C3=O)CC2)cc1 (stereo unspecified)	1.7%	32.9%	1.2%	0.0%	-7.4%	56.2µM*
CC(CCc1ccco1)NC(=O)C1CCN(c2ccc3nnc(C(F)(F)F)n3n2)CC1 (stereo unspecified)	x	x	x	2.8%	x	x
Nc1c(C(=O)c2ccccc2)sc2snc(SCC(=O)c3ccccc3)c12	39.8µM*	16.6%	-34.5%	u	21.9%[11.4 µM]	5.5%[12.7 µM]
CN(C)C(CNC(=O)c1cc(S(=O)(=O)N(C)c2ccccc2)ccc1Cl)c1ccccc1 (stereo unspecified)	6.6%	-3.6%	-13.9%	15.4%	u	-38.6%
N#Cc1cccc(N2CCC3(CC(=O)NC3=O)C2)n1 (stereo unspecified)	x	x	x	-3.9%	x	x
O=C(NN1C(=O)C2C3C=CC(O3)C2C1=O)c1cccc(Br)c1 (stereo unspecified)	39.8µM*	46.1%	-11.1%	3.0%	3.4%	u
Cc1ccccc1OCC(=O)Nc1ccc(S(=O)(=O)N(Cc2ccccc2)c2ccccc2)cc1	x	41.4%	-3.9%	-4.2%	79.4µM*	-5.9%[59 µM]
Cc1[nH]c2ccc(C(=O)OCC(=O)NC3CC3)cc2c1C	x	x	x	-40.9%	x	x
CCCNC(=O)C1CCCN1S(=O)(=O)c1ccc(Br)s1 (stereo unspecified)	x	x	x	43.9%	x	x
Cc1ccc(OCCN2CCC3(CC2)C(C(=O)O)CC(=O)N3C)c(C)c1 (stereo unspecified)	x	x	x	-16.0%	x	x
COc1ccccc1-c1nc(SCC(=O)Nc2ccccc2)n[nH]1	5.2%	16.6%	-1.6%	2.2%	-0.7%	x
Cn1c(N)c(C(=O)COC(=O)c2cc(-c3ccccc3)nc3ccccc23)c(=O)n(Cc2ccccc2)c1=O	3.5%	8.9%	-9.9%	x	-32.6%	u
N=c1n(CCN2CCCCC2)c2ccccc2n1CC(O)c1cccc(Br)c1 (stereo unspecified)	-5.1%	31.8%	-10.1%	u	-19.5%	50.1µM*
COCCN1CCC(CNCc2cn(-c3cc(C)ccc3C)nc2-c2ccccc2)C1 (stereo unspecified)	50.1µM*	21.9%	2.1%	-8.3%	-33.0%	-9.5%
Cc1cccc(NC(=O)Cn2ccn3nc4c(c3c2=O)CCCCC4)c1C	x	x	x	-8.2%	x	x
Cc1cc(O)c(C(=O)/C=C/c2cccc([N+](=O)[O-])c2)c(=O)o1	6.0%	-1.1%	u	u	u	12.6µM*
COC(=O)c1ccccc1NC(=O)/C=C/c1ccco1	50.1µM*	-16.0%	-11.4%	-18.9%	-34.0%	4.8%[59 µM]
O=C(OCc1nc2ccccc2s1)C1=NN(C2CCS(=O)(=O)C2)C(=O)CC1 (stereo unspecified)	x	x	x	21.0%	x	x
CCCCn1c(=N)n(CC(O)c2ccccc2)c2ccccc21 (stereo unspecified)	u	5.4%	-2.4%	0.0%	-11.4%	x
O=C(Nc1ccc(S(=O)(=O)Nc2nccs2)cc1)C1=NN(c2ccccc2)C(=O)CC1	4.1%	19.1%	-7.6%	-20.0%	-18.4%	44.7µM*
C/C(=N\NS(=O)(=O)c1ccc([N+](=O)[O-])cc1)c1ccc(NC(=O)c2ccco2)cc1	-16.4%	12.3%	-9.5%	-17.2%	-11.4%	35.5µM*
SMILES	Sfp PPTase inh	HP1b chromo inh	BAZ2B block	ALOX12 inh	JMJD2A Tudor inh	G9a block
CCOC(=O)C(C)Oc1ccc2c(-c3cccc([N+](=O)[O-])c3)cc(=O)oc2c1 (stereo unspecified)	-6.2%	6.5%	-12.7%	-10.3%	-25.1%	35.5µM*
C#CCOCCOCCOCCNc1nc(N2CCN(C(=O)C([C@@H](C)CC)n3cc(C(N)Cc4ccc(O)cc4)nn3)CC2)nc(N2CCN(C(=O)[C@H](CCC(=O)O)n3cc(C(N)[C@H](C)CC)nn3)CC2)n1 (stereo partly specified)	-6.6%	23.9%	79.4µM*	u	u	13.2%[12.7 µM]
CC(C)OCCCNc1nc2c(c(=O)n(C)c(=O)n2C)n1Cc1ccc(Br)cc1	x	x	x	14.9%	x	x
CC(=O)N1CCC2(CC1)C(C#N)=C(N)Oc1c2sc2nc(C)cc(C)c12	-29.1%	43.2%	-34.4%	-13.3%	-21.2%	11.2µM*
O=C(Nc1ccc(N2CCCC2)cc1)c1cccc(Cl)c1Cl	10.2%	13.1%	-1.5%	u	u	u
O=C(Nc1ccc(S(=O)(=O)N2CCCCC2)cc1)C1=NN(c2ccccc2)C(=O)CC1	x	x	x	-23.4%	x	x
CSc1ccc(C(=O)C2CCCN(C(=O)c3nn(C)c(=O)c4ccccc34)C2)cc1 (stereo unspecified)	16.5%	u	-13.6%	-2.4%	-32.8%	28.2µM*
CC(C)(C)n1cnc2cc(NCc3ccccc3O)ccc21	-2.1%	-12.1%	u	i	-35.3%	-7.4%
CN(C(=O)CSc1nc2ccc([N+](=O)[O-])cc2s1)C1CCS(=O)(=O)C1 (stereo unspecified)	-2.5%	70.6%	-5.1%	0.1%	-17.6%	-0.4%[12.7 µM]
O=c1c2ccccc2sc2c(CO)ccc(NCCN3CCCCC3)c12	x	u	x	-10.7%	50.1µM*	x
O=C(Nc1ccc(F)cc1F)c1noc2c1CCC2	2.0%	u	56.2µM*	x	79.4µM*	u
CC(=O)Oc1cc(C(=O)OCC(=O)N2CCc3ccccc3C2)cc(OC(C)=O)c1OC(C)=O	x	u	x	u	1.58µM*	x
CCOC(=O)c1ccc(NC(=O)C2COc3ccccc3O2)cc1 (stereo unspecified)	6.4%	69.4%	8.3%	5.5%	7.6%	-9.0%
